Growth inhibition data for nine compounds are collected here from PubChem BioAssay (NCI).

The panel holds about 79,000 compounds, 15% with a hit somewhere; the sample as a whole holds those more often. A number with no mark means an inactive call. Activity calls are given as the source filed them. No stated cut-off is given here; in the data, active means growth inhibition above about 70%; inactive means the rest.

Assay [1] can be described thus: NCI Yeast Anticancer Drug Screen. Data for the rad50 strain (AID 155).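 Further: 0% = growth of vehicle-only cultures of the same strain.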 Conditions: S. cerevisiae rad50 strain growth inhibition, hits give high values. In a few lines: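 Compounds were tested on a yeast strain with an engineered DNA damage repair alteration; the reported value is growth inhibition normalised to vehicle treatment.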
The nature of assay [2]: NCI Yeast Anticancer Drug Screen. Data for the mec2-1 strain (AID 157). To be noted: S. cerevisiae mec2-1 strain, hits give high values. An outline of the steps: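 Yeast mec2-1 mutant treated with compound. Readout: growth inhibition vs vehicle controls.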
Assay [3] can be described thus: NCI Yeast Anticancer Drug Screen. Data for the sgs1 mgt1 strain (AID 161).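 Further: 0% = growth of cultures given vehicle only.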 To be noted: S. cerevisiae sgs1 mgt1 strain, hits give high values. In a few lines:
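Genetically altered yeast, compound exposure, growth inhibition relative to vehicle.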

Assay [4] in a line: NCI Yeast Anticancer Drug Screen. Data for the cln2 rad14 strain (AID 165).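 Further: 0% = growth equal to vehicle treated cultures.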 Conditions: S. cerevisiae cln2 rad14 strain, hits give high values. In a few lines:
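cln2 rad14 yeast strain; compound exposure; growth inhibition read vs vehicle controls.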

A short description of assay [5]: NCI Yeast Anticancer Drug Screen. Data for the bub3 strain (AID 167). To be noted: S. cerevisiae bub3 mutant strain, hits give high values. In a few lines: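 Growth of a checkpoint-deficient yeast mutant is measured after compound exposure. Values represent inhibition relative to vehicle.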
The nature of assay [6]: NCI Yeast Anticancer Drug Screen. Data for the mlh1 rad18 strain (AID 175). To be noted: S. cerevisiae mlh1 rad18 strain growth inhibition, hits give high values. In a few lines: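 Yeast w/ defined DNA-repair lesions; compound exposure; growth vs vehicle controls → % inhibition.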
The mark [7] stands for this setting: at 5.0 µM (retest, dose inferred, filed as 0.5).
Setting [8] is: at 50.0 µM (retest, dose inferred, filed as 5.0).

Regarding `CC1=C(C2CO2)C(=O)C(C)=C(C2CO2)C1=O` (configuration not stated), the growth inhibition in assay [1] (setting [7]) was 68%; in assay [1] (setting [8]) it was 100% (active); in assay [1] (at 50.0 µM) it was 99.6% (active); in assay [2] (setting [7]), 40%; in assay [2] (setting [8]), 100% (active); in assay [2] (at 50.0 µM), 99.5% (active). In addition, the growth inhibition was 43% in assay [3] (setting [7]); 99% (active) in assay [3] (setting [8]); 99.5% (active) in assay [3] (at 50.0 µM); 59% in assay [4] (setting [7]); 99% (active) in assay [4] (setting [8]); 99.5% (active) in assay [4] (at 50.0 µM). For the same compound, the growth inhibition was 43% in assay [5] (setting [7]); 99% (active) in assay [5] (setting [8]); 98.2% (active) in assay [5] (at 50.0 µM); 60% in assay [6] (setting [7]); 99% (active) in assay [6] (setting [8]); 99.5% (active) in assay [6] (at 50.0 µM).

On to `CN(C)CCC(=O)c1ccco1`, for which the growth inhibition in assay [1] (setting [7]) was 6%; in assay [1] (setting [8]) it was 85% (active); in assay [1] (at 50.0 µM), 86.1% (active); in assay [2] (setting [7]), 13%; in assay [2] (setting [8]) it was 93% (active); in assay [2] (at 50.0 µM) it was 94% (active). Besides, the growth inhibition in assay [3] (setting [7]) is 25%; in assay [3] (setting [8]) it was 87% (active); in assay [3] (at 50.0 µM) it was 93.3% (active); in assay [4] (setting [7]) it was 10%; in assay [4] (setting [8]), 89% (active); in assay [4] (at 50.0 µM) it was 93.5% (active). Also, the growth inhibition is -3% in assay [5] (setting [7]); 39% in assay [5] (setting [8]); 70.2% (active) in assay [5] (at 50.0 µM); 13% in assay [6] (setting [7]); 92% (active) in assay [6] (setting [8]); 95.3% (active) in assay [6] (at 50.0 µM).

As for `Cc1ccccc1N=NC(C(=O)c1ccccc1)C(=O)c1ccccc1`, the growth inhibition was 7% in assay [1] (setting [7]); 94% (active) in assay [1] (setting [8]); 93.2% (active) in assay [1] (at 50.0 µM); -14% in assay [2] (setting [7]); 96% (active) in assay [2] (setting [8]); 94% (active) in assay [2] (at 50.0 µM). The growth inhibition in assay [3] (setting [7]) was 15%; in assay [3] (setting [8]) it was 93% (active); in assay [3] (at 50.0 µM), 92.2% (active); in assay [4] (setting [7]), 3%; in assay [4] (setting [8]) it was 95% (active); in assay [4] (at 50.0 µM), 90% (active). For the same compound, the growth inhibition in assay [5] (setting [7]) is 5%; in assay [5] (setting [8]) it was 97% (active); in assay [5] (at 50.0 µM), 92.8% (active); in assay [6] (setting [7]), -8%; in assay [6] (setting [8]), 97% (active); in assay [6] (at 50.0 µM), 91.8% (active).

Take `CCOP(=O)(OCC)/C(C#N)=C/c1ccc(C(F)(F)F)cc1`: the growth inhibition in assay [1] (setting [7]) was 20%; in assay [1] (setting [8]), 90% (active); in assay [1] (at 50.0 µM), 89.5% (active); in assay [2] (setting [7]), -16%; in assay [2] (setting [8]), 94% (active); in assay [2] (at 50.0 µM), 91.7% (active). Besides, the growth inhibition is 4% in assay [3] (setting [7]); 93% (active) in assay [3] (setting [8]); 90.9% (active) in assay [3] (at 50.0 µM); 12% in assay [4] (setting [7]); 95% (active) in assay [4] (setting [8]); 89.4% (active) in assay [4] (at 50.0 µM). The growth inhibition in assay [5] (setting [7]) was 28%; in assay [5] (setting [8]) it was 97% (active); in assay [5] (at 50.0 µM) it was 89.4% (active); in assay [6] (setting [7]), 3%; in assay [6] (setting [8]), 90% (active); in assay [6] (at 50.0 µM) it was 86.8% (active).

As to `Nc1[nH]cnc(=S)c1NC=O`, the growth inhibition in assay [1] (setting [7]) is -1%; in assay [1] (setting [8]) it was -4%; in assay [1] (at 50.0 µM) it was 13.9%; in assay [2] (setting [7]), -1%; in assay [2] (setting [8]) it was -5%; in assay [2] (at 50.0 µM), 2.8%. Further, the growth inhibition in assay [3] (setting [7]) is -2%; in assay [3] (setting [8]) it was -5%; in assay [3] (at 50.0 µM) it was 35%; in assay [4] (setting [7]), -4%; in assay [4] (setting [8]), -5%; in assay [4] (at 50.0 µM), 0.4%. The growth inhibition in assay [5] (setting [7]) was 0%; in assay [5] (setting [8]), -3%; in assay [5] (at 50.0 µM), 42.3%; in assay [6] (setting [7]), -3%; in assay [6] (setting [8]), -3%; in assay [6] (at 50.0 µM) it was -1.9%.

On to `C/C(=N\NC(=S)N1CC(C)OC(C)C1)c1ncccn1` (configuration not stated), for which the growth inhibition in assay [1] (setting [7]) was 53%; in assay [1] (setting [8]), 81% (active); in assay [1] (at 50.0 µM), 99.5% (active); in assay [2] (setting [7]) it was 43%; in assay [2] (setting [8]), 100% (active); in assay [2] (at 50.0 µM), 99.4% (active). The growth inhibition in assay [3] (setting [7]) was 52%; in assay [3] (setting [8]) it was 100% (active); in assay [3] (at 50.0 µM), 99.5% (active); in assay [4] (setting [7]) it was 52%; in assay [4] (setting [8]), 99% (active); in assay [4] (at 50.0 µM), 99.2% (active). Further, the growth inhibition was 44% in assay [5] (setting [7]); 99% (active) in assay [5] (setting [8]); 99.3% (active) in assay [5] (at 50.0 µM); 80% (active) in assay [6] (setting [7]); 99% (active) in assay [6] (setting [8]); 99.3% (active) in assay [6] (at 50.0 µM).

Turning to `CCN(CC)c1ccc(N=Nc2ccc(Br)cn2)c(O)c1`, the growth inhibition was -1% in assay [1] (setting [7]); 51% in assay [1] (setting [8]); 96.8% (active) in assay [1] (at 50.0 µM); -4% in assay [2] (setting [7]); 84% (active) in assay [2] (setting [8]); 95.5% (active) in assay [2] (at 50.0 µM). The growth inhibition is -3% in assay [3] (setting [7]); 79% (active) in assay [3] (setting [8]); 97.1% (active) in assay [3] (at 50.0 µM); -2% in assay [4] (setting [7]); 46% in assay [4] (setting [8]); 94.7% (active) in assay [4] (at 50.0 µM). The growth inhibition in assay [5] (setting [7]) was 1%; in assay [5] (setting [8]), 71% (active); in assay [5] (at 50.0 µM), 97.2% (active); in assay [6] (setting [7]) it was -1%; in assay [6] (setting [8]) it was 77% (active); in assay [6] (at 50.0 µM) it was 97.2% (active).

In the case of `COC(=O)CC1c2cc(OC)c3cccc(OC)c3c2CCC1(C)C(=O)OC` (configuration not stated), the growth inhibition is 94% (active) in assay [1] (setting [7]); 89% (active) in assay [1] (setting [8]); 45.8% in assay [1] (at 50.0 µM); 94% (active) in assay [2] (setting [7]); 90% (active) in assay [2] (setting [8]); 18.4% in assay [2] (at 50.0 µM). Also, the growth inhibition in assay [3] (setting [7]) is 95% (active); in assay [3] (setting [8]) it was 95% (active); in assay [3] (at 50.0 µM), 93.2% (active); in assay [4] (setting [7]), 91% (active); in assay [4] (setting [8]), 90% (active); in assay [4] (at 50.0 µM), 73% (active). Besides, the growth inhibition in assay [5] (setting [7]) was 95% (active); in assay [5] (setting [8]), 90% (active); in assay [5] (at 50.0 µM), 77.2% (active); in assay [6] (setting [7]), 94% (active); in assay [6] (setting [8]) it was 91% (active); in assay [6] (at 50.0 µM) it was 13.7%.

As to `Cc1ccc(SC2=C(N(C)C)C(=O)c3ccccc3C2=O)cc1`, the growth inhibition in assay [1] (setting [7]) is 3%; in assay [1] (setting [8]), 90% (active); in assay [1] (at 50.0 µM), 96% (active); in assay [2] (setting [7]) it was -13%; in assay [2] (setting [8]) it was 94% (active); in assay [2] (at 50.0 µM), 14.1%. Also, the growth inhibition was -1% in assay [3] (setting [7]); 91% (active) in assay [3] (setting [8]); 77.3% (active) in assay [3] (at 50.0 µM); 42% in assay [4] (setting [7]); 94% (active) in assay [4] (setting [8]); 58.1% in assay [4] (at 50.0 µM). Also, the growth inhibition in assay [5] (setting [7]) is 4%; in assay [5] (setting [8]), 90% (active); in assay [5] (at 50.0 µM), 95.2% (active); in assay [6] (setting [7]), -3%; in assay [6] (setting [8]), 89% (active); in assay [6] (at 50.0 µM), 89.7% (active).
